Experimental data published in PubChem BioAssay AID434989 (The Scripps Research Institute Molecular Screening Center, 2010).
The campaign covered roughly 330,000 compounds. About 1,400 (0.42%) were called active.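 How the source made its calls: active means inhibition above its plate's threshold, mean inhibition of all tested compounds on the plate plus 3 SD (cut at about 37% in these data); inactive means the rest.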 Many of the other results were omitted from the sample, so actives are more common in it than they were.

Each compound was assayed against Orexin/Hypocretin receptor type 1 (Homo sapiens) (UniProt O43613) (assay: blockers of orexin-A calcium signaling via HCRTR1 – fluorescence, CHO/OX1R cells, Fluo-8 calcium, primary screen (AID 434989;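 further: 0% = orexin A challenge wells and 100% = SB-334867-A antagonist wells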)). Settings: Fluo-8 calcium fluorescence, at 5 µM, stronger effect = higher value.
Orexin/Hypocretin receptor type 1 (Homo sapiens), sequence (O43613 whole entry, looked up): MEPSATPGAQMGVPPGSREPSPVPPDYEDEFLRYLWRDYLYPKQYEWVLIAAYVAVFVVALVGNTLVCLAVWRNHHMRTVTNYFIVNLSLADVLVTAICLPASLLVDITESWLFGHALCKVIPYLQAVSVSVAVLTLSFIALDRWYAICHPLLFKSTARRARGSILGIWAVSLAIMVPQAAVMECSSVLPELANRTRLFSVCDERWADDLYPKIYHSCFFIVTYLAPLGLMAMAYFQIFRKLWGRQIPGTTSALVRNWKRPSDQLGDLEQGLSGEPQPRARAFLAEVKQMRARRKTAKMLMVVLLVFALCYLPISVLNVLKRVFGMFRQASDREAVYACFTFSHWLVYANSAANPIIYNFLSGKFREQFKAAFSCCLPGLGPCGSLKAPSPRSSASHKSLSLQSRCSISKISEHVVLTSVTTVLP

Structure (SMILES) | inhibition
CC(NC(=O)COC(=O)c1ccc2ccccc2n1)c1ccccc1 (centres undefined) | -14.8% (inactive)
COc1cccc(C(=O)OCC(=O)c2[nH]c(C)c(C(C)=O)c2C)c1 | 11% (inactive)
COc1ccc(S(=O)(=O)N(C)C[C@H]2Oc3ccc(NS(=O)(=O)c4cccs4)cc3CC(=O)N([C@H](C)CO)C[C@H]2C)cc1 | -17.2% (inactive)
CC1(C)C[C@H]2C3=CCC4[C@@]5(C)CC[C@H](O)[C@](C)(CO)C5CC[C@@]4(C)[C@]3(C)C[C@@H](O)[C@@]2(CO)[C@@H](O)[C@@H]1O (some centres undefined) | -0.97% (inactive)
O=C(COC(=O)Cc1ccc([N+](=O)[O-])cc1)NC1CCCCCC1 | -29.4% (inactive)
COc1ccc(CNC(=O)COC(=O)c2sccc2C)cc1OC | -11.2% (inactive)
O=C(NC(Cc1ccccc1)C(=O)N1CCCC(C(F)(F)F)C1)c1ccccc1 (centres undefined) | -34.6% (inactive)
O=C(NC(Cc1c[nH]c2ccccc12)C(=O)N/N=C/c1ccc(Br)cc1)c1cccs1 (centres undefined) | 52.5% (active)
COc1ccc(NC(=O)CNc2cc(S(=O)(=O)N3CCOCC3)ccc2N2CCOCC2)c(OC)c1 | -10.3% (inactive)
CN1C(=O)c2cccc3c(N)ccc(c23)C1=O | 41.1% (active)
CCOC(=O)CC1C(=O)NCCN1c1nc2c(C)cccn2c(=O)c1/C=C1\SC(=S)N(C(C)CC)C1=O (centres undefined) | 78.6% (active)
O=C(CC1SCCNC1=O)Nc1ccc(Cl)c(Cl)c1 (centres undefined) | -14.2% (inactive)
N#C/C(=C1\CCCN1)c1nc(-c2ccccc2)cs1 | 52.9% (active)
COc1ccc(CN2C(CC(=O)Nc3cccnc3)c3ccc(C(F)(F)F)cc3S2(=O)=O)cc1 (centres undefined) | -16.2% (inactive)
COc1ccc(-c2nc3cc(C)ccn3c2NC2CCCCC2)cc1SC1CCCCC1 | 25.4% (inactive)
O=C(COC(=O)C1CCCO1)Nc1nc(-c2ccc(F)cc2)cs1 (centres undefined) | -7.58% (inactive)
CC(Sc1nncn1C)C(=O)NCCC1=CCCCC1 (centres undefined) | -6.11% (inactive)
Cc1ccccc1NC(=S)NC(=O)Cc1ccc(Cl)cc1 | 17.1% (inactive)
COc1ccc(S(=O)(=O)N2CCCCCC2)cc1NC(=O)Cc1ccc(OC)c(OC)c1 | -23.5% (inactive)
COC(=O)[C@@]1(C)[C@H]2C(=O)N(Cc3ccccc3)C(=O)[C@H]2[C@H]2CN=C(SCC3CC3)N21 | -26.2% (inactive)
O=C(COC(=O)c1ccc(F)c(S(=O)(=O)N2CCOCC2)c1)NCc1ccc2c(c1)OCO2 | 4.89% (inactive)
C[C@H](CO)N1C[C@H](C)[C@H](CN(C)CC2CC2)Oc2ccc(NC(=O)CCN3CCOCC3)cc2C1=O | 7.19% (inactive)
O=C(Nc1cccc2cccnc12)c1cccc(N2C(=O)CCC2=O)c1 | 45.5% (active)
COc1cccc(C(=O)NNC(=O)c2cccc(F)c2)c1 | -14.5% (inactive)
